For some assays here: Measured potencies and affinities stand elsewhere.

What all share (parameters): scale not given: direction of the effect not stated beside the values
Assay [1] concerns the target Protein translocase subunit SecA (Escherichia coli (strain K12)) (UniProt P10408). In words: Assay to Identify E. coli SecA ATPase Inhibitors. It counts as functional. As to conditions: 30 µM.
Assay [2] has as its target T1, Ubiquitin-activating enzyme e1, putative (Leishmania donovani (strain BPK282A1)) (UniProt E9BSI1).
T1 sequence (whole entry): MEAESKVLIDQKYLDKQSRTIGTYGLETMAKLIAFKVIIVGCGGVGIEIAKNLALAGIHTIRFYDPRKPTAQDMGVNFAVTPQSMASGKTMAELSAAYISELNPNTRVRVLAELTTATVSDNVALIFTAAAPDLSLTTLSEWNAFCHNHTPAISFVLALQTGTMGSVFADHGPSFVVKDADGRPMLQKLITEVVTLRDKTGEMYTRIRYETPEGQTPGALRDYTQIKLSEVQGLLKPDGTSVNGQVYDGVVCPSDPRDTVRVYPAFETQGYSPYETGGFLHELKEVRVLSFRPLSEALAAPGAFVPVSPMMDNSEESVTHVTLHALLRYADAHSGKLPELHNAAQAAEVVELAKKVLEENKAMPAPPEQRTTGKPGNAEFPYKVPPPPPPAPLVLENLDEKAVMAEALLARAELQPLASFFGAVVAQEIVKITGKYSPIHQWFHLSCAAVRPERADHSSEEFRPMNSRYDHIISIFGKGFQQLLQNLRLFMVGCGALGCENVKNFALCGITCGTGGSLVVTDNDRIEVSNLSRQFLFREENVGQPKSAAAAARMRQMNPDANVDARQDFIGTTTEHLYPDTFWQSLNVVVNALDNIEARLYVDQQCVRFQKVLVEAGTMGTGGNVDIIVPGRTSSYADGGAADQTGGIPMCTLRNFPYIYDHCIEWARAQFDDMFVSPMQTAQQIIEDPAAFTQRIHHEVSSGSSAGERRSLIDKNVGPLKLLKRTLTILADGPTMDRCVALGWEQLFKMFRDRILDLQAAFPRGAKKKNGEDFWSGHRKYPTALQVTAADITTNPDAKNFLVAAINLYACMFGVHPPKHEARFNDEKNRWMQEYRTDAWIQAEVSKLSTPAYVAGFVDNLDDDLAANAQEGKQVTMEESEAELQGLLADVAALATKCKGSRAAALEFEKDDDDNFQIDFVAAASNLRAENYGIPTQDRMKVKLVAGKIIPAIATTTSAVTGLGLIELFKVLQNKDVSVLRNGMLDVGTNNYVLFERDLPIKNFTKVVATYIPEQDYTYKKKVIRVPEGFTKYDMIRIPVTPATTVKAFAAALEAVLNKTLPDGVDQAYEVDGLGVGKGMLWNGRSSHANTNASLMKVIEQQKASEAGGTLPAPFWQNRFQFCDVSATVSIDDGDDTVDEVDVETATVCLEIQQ
In words: Leishmania donovani Ubiquitin Activating Enzyme (LdE1). In kind it is functional. Conditions: 30 µM.

The target of assay [3] is AMP-activated protein kinase, AMPK (Homo sapiens) (UniProt P54646+O43741+P54619+Q9UGJ0+Q9Y478+Q13131+Q9UGI9). In words: AMP-dependent Kinase enzyme assay. An in vitro enzyme assay that detects ADP turnover that is directly proportional to AMPK activity. This uses naive AMPK that is activated during the assay with MK-8722. In kind it is functional. Conditions: 30 µM.
Assay [4] concerns the target Sialic acid-binding Ig-like lectin 9 (Homo sapiens) (UniProt Q9Y336). Description: Hs-Siglec9 ALPHAscreen SOP 20170721. As to conditions: 10 µM.
Another assay relates to Trypanosoma cruzi. In words: Trypanosoma cruzi phosphomannomutase and mannose-1-phosphate guanylyltransferase assay. As to conditions: 10 µM. In kind it is functional.
In assay [5] the target is T2, Arginase-2, mitochondrial (Homo sapiens) (UniProt P78540).
T2 sequence (whole entry): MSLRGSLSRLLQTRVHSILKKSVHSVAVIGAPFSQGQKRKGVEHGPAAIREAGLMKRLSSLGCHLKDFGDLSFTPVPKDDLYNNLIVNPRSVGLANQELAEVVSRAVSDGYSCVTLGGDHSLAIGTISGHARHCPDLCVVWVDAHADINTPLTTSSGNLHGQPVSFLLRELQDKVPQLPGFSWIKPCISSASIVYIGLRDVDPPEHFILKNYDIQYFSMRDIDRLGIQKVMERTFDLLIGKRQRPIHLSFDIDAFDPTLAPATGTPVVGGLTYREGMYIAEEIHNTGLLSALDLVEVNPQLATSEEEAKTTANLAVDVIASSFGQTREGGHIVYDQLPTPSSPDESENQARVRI
Description: in vitro enzyme assay to detect the production of urea directly proportional to the activity of Arginase II. Also: in the data most compounds retested in dose-response had high values. It counts as functional. Conditions: 33.3 µM.

Assay [6] addresses T3, Proteasome subunit beta (Trypanosoma cruzi) (UniProt O96673).
T3 sequence (whole entry): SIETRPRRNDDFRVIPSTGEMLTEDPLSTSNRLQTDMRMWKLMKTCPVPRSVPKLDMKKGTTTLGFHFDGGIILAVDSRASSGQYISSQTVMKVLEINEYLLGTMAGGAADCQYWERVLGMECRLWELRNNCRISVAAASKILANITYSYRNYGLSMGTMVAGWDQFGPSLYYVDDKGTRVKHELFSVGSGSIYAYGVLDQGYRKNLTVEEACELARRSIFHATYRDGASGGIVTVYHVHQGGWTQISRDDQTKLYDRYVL
In words: Trypanosoma cruzi proteasome chymotrypsin-like activity (TcProtChymo) assay. Also: in the data most compounds retested in dose-response had high values. It counts as functional. As to conditions: 9.37 µM.

The species named for a further assay is Homo sapiens. Description: To identify inhibition of the IFN signalling (Jak-Stat) pathway via expression of an eGFP reporter gene under the control of an IFN-stimulated response element (ISRE) containing MxA promoter. Conditions: 30 µM. In kind it is functional.
Assay [7] addresses T4, Tyrosyl-tRNA synthetase, putative (Trypanosoma cruzi (strain CL Brener)) (UniProt Q4DSP6).
T4 sequence (whole entry): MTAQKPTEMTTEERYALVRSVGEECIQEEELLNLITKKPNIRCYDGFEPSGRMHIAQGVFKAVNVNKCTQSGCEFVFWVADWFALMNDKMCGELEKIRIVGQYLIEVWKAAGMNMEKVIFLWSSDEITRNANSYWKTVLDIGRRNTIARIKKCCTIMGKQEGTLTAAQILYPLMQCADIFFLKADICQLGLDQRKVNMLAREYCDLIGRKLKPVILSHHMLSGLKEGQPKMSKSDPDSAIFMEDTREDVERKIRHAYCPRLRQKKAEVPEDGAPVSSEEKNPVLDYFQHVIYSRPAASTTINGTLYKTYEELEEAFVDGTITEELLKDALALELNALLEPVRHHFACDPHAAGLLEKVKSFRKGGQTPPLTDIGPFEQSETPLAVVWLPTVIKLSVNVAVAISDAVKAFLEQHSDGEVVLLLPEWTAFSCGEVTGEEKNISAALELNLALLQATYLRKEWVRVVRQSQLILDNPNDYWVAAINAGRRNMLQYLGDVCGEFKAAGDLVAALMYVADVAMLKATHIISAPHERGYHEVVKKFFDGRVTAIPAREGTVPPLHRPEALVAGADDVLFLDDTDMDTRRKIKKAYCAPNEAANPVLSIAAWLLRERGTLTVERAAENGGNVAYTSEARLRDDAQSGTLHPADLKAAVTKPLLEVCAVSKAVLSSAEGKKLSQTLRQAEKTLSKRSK
In words: Trypanosoma cruzi tyrosyl tRNA synthetase (TcYRS) _High Tyrosine SOP. Also: in the data most compounds retested in dose-response had high values. Conditions: 30 µM. In kind it is functional.

Assay [8] concerns the target T4, Tyrosyl-tRNA synthetase, putative (Trypanosoma cruzi (strain CL Brener)). Description: Trypanosoma cruzi tyrosyl tRNA synthetase (TcYRS) SOP. It counts as functional. Conditions: 30 µM.
Assay [9] has as its target Chromo domain-containing protein 1 (Saccharomyces cerevisiae (strain ATCC 204508 / S288c) (Baker's yeast)) (UniProt P32657). In words: ScCHD-1 Enzyme Inhibition Assay. Also: in the data most compounds retested in dose-response had high values. As to conditions: 30 µM. It counts as functional.

Chromo domain-containing protein 1 (Saccharomyces cerevisiae (strain ATCC 204508 / S288c) (Baker's yeast)), sequence (P32657 whole entry, the tested form may be a part): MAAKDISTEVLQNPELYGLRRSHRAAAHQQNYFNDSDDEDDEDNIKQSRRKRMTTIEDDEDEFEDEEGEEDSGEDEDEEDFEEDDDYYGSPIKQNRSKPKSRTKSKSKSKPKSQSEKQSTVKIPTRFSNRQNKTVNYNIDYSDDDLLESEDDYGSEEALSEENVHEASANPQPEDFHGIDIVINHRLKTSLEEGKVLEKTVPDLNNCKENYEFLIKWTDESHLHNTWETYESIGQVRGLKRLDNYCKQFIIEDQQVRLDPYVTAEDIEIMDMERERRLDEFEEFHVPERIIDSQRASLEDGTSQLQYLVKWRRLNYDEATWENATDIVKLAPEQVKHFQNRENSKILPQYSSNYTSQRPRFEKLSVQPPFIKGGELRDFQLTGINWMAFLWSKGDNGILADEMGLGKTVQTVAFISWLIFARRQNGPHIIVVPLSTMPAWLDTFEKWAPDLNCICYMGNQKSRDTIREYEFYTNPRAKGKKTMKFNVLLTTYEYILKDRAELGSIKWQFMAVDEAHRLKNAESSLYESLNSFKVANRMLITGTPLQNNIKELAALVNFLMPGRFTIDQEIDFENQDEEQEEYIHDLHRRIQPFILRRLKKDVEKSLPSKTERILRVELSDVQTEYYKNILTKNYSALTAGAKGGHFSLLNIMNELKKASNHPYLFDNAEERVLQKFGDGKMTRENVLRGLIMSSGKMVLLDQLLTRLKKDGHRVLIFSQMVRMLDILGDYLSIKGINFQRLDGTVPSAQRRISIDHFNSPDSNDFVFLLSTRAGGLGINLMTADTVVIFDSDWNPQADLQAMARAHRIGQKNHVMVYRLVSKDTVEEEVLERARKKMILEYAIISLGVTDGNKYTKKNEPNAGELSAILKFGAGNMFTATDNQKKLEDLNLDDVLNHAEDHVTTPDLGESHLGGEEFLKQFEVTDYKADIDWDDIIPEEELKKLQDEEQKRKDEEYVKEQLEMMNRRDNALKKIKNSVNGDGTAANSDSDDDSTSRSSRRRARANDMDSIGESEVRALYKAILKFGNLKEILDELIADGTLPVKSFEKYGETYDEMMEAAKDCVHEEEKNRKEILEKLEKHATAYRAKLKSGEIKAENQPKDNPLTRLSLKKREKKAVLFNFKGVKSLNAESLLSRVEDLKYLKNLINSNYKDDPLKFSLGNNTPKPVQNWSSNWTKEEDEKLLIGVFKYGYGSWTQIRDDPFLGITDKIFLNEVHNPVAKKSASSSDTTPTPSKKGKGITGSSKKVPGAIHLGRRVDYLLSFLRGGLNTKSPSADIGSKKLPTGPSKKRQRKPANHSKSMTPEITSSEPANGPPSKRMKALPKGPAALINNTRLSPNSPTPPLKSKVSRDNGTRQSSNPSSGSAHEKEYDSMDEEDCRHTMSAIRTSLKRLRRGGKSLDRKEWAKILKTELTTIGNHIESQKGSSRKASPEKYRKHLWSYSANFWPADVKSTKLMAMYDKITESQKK
Protein translocase subunit SecA (Escherichia coli (strain K12)), sequence (P10408 whole entry): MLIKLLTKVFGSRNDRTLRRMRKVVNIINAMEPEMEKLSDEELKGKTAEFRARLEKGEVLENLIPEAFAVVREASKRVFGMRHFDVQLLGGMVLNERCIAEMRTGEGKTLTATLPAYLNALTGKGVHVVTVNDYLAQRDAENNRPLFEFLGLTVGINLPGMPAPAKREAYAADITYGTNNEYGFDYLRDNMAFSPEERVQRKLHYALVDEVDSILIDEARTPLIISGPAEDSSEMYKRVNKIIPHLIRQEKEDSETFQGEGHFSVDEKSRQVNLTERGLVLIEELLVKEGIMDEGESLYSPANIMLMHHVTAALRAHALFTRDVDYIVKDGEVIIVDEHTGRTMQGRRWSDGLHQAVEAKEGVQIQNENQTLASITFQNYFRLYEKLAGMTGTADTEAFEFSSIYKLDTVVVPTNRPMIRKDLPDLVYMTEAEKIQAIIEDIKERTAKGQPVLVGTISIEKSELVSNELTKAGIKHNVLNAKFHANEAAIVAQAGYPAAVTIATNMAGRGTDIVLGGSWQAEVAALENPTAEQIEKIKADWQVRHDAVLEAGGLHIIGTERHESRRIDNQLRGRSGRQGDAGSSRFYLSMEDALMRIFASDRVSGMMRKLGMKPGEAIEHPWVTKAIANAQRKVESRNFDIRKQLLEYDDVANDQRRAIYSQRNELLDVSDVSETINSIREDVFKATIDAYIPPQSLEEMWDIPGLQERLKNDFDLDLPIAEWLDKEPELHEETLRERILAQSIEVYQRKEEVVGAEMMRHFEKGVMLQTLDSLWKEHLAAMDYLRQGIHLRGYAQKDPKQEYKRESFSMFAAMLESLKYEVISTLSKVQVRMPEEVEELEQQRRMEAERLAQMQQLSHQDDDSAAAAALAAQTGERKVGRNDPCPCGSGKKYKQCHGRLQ
Sialic acid-binding Ig-like lectin 9 (Homo sapiens), sequence (Q9Y336 whole entry): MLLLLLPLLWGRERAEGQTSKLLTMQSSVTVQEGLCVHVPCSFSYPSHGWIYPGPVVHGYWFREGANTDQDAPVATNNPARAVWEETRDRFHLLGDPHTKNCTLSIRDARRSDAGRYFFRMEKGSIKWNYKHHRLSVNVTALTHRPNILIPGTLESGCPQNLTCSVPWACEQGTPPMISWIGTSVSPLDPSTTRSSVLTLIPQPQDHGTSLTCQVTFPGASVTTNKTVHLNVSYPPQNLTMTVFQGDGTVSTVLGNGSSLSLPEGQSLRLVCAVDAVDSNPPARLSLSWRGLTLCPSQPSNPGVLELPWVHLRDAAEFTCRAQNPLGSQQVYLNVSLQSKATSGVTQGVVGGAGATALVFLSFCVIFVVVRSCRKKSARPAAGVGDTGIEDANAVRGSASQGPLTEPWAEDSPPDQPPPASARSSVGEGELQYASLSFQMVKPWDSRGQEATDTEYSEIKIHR

With `Cc1ccnc(OCC(=O)N2CCC(C(N)=O)CC2)n1`, the Percent Effect in assay [1] is -3.87%; in [2] it was 21.9%; in assay [3], 0.564%; in assay [4] it was 12.6%; in the assay on Trypanosoma cruzi it was 1.37%; in assay [5], 5%. The Percent Effect in [6] was 11.4%; in the assay filed under Homo sapiens, 7.23%; in [7], 6.45%; in assay [8] it was 15%; in [9], -7.43%.
As for `Cc1n[nH]c(C2CN(CC(=O)NCc3ccco3)CCO2)n1` (stereo not given), the Percent Effect is -7.98% in assay [1]; 0% in assay [2]; 3.1% in [3]; -5.39% in [4]; -5.36% with Trypanosoma cruzi; -2.6% in assay [5]. Also, the Percent Effect in assay [6] is 6.8%; in the assay filed under Homo sapiens, 24.6%; in [7] it was -1.64%; in assay [8] it was -3.7%; in assay [9], -2.33%.
Turning to `CN1CCN(C(=O)c2nc3c(o2)CN(C(=O)c2cccnc2)C3)CC1`, the Percent Effect was -2.08% in assay [1]; 0% in assay [2]; -4.16% in assay [3]; 2.81% in assay [4]; -1.28% with Trypanosoma cruzi; -5.52% in [5]. Also, the Percent Effect in assay [6] stood at 14%; in the assay listed under Homo sapiens, 2.22%; in [7], 1.07%; in [8], 8.64%; in assay [9], 1.76%.
Take `N#Cc1ccccc1OCCN1CCC(N2CCNC2=O)CC1`: the Percent Effect is -1.9% in assay [1]; 5.41% in assay [2]; -4.78% in assay [3]; 2.6% in [4]; 0.65% in the assay on Trypanosoma cruzi; -1.29% in assay [5]. Moreover, the Percent Effect was 6.28% in assay [6]; 8.35% in the assay listed under Homo sapiens; 6.93% in assay [7]; 13.4% in assay [8]; -0.203% in [9].
With `Cc1cc(C)n(CC(=O)N2CCC(c3nc(C)no3)CC2)n1`, the Percent Effect was -2.79% in assay [1]; 9.72% in assay [2]; 3.9% in assay [3]; -0.831% in assay [4]; 2.43% in the assay on Trypanosoma cruzi; 3.09% in assay [5]. The Percent Effect in assay [6] was 9.3%; in the assay filed under Homo sapiens, -22.2%; in [7], 3.16%; in assay [8] it was 5.13%; in assay [9], -4.51%.
Regarding `c1ncn(CC2CN(Cc3csc(C4CCCC4)n3)CCO2)n1` (stereo not given), the Percent Effect in [1] was -7.65%; in assay [2], 15.8%; in assay [3], -7.05%; in assay [4], 15.7%; with Trypanosoma cruzi it was 3.46%; in assay [5] it was -1.44%. Besides, the Percent Effect was -2.79% in assay [6]; 2.48% in the assay filed under Homo sapiens; 4.43% in assay [7]; 23.5% in [8]; -9.07% in [9].
For `Cc1nc([C@@H]2C[C@@H]3CCN(C(=O)c4ccnnc4)C[C@H]3O2)sc1C`, the Percent Effect in [1] was -3.66%; in assay [2], 18.2%; in assay [3], -2.5%; in assay [4], -0.581%; with Trypanosoma cruzi, 5.42%; in assay [5] it was 1.94%. Further, the Percent Effect in [6] is 14.4%; in the assay filed under Homo sapiens, 16.5%; in [7], 4.23%; in assay [8], 16.7%; in assay [9], -7.55%.
Turning to `Cc1ccc(F)cc1S(=O)(=O)N(C)CC(N)=O`, the Percent Effect is -2.13% in assay [1]; 11% in [2]; -2.95% in assay [3]; 2.8% in assay [4]; -1.19% with Trypanosoma cruzi; -2.79% in assay [5]. For the same compound, the Percent Effect in [6] is 14.8%; in the assay filed under Homo sapiens, -1.31%; in assay [7], 9.38%; in [8] it was 16.1%; in assay [9], -0.907%.
In the case of `O=C(c1nn(-c2ccccc2F)cc1O)N1CCCC1`, the Percent Effect in [1] was -5%; in assay [2], -10.8%; in assay [3], -2.23%; in assay [4] it was 3.15%; in the assay with Trypanosoma cruzi it was -3.62%; in [5], -0.185%. Besides, the Percent Effect in assay [6] was -6.1%; in the assay listed under Homo sapiens, 5.03%; in assay [7], -6.93%; in assay [8], -8.54%; in [9] it was 4.21%.
In the case of `CC(=O)c1cccc(NC(=O)COc2c(C)n(C)ccc2=O)c1`, the Percent Effect in assay [1] is -3.77%; in [2], 9.33%; in assay [3] it was 5.33%; in assay [4], 5.82%; in the assay on Trypanosoma cruzi, -2.95%; in [5], -12.5%. The Percent Effect in assay [6] is 16.1%; in the assay listed under Homo sapiens, 7.79%; in assay [7], 7.41%; in assay [8], 20.5%; in assay [9] it was -2.85%.

The values above are taken from ChEMBL document CHEMBL3988442, “University of Dundee, Small-Polar-MMV Screening Library” (2021).
